Molecules are shown by their SMILES. This is part of a sample that, as a whole, favours compounds with a hit. Of some 79,000 tested, about 15% had one in any assay. Active and inactive are the calls of the source. Cut-off read from the data, not from the text of the source: active = growth inhibition above about 70%; inactive = the rest.

Consider 17 compounds from PubChem BioAssay (NCI).

This assay can be described thus: NCI Yeast Anticancer Drug Screen. Data for the mec2-1 strain (AID 157). Conditions: S. cerevisiae mec2-1 strain, at 50.0 µM, hits give high values. A digest of the protocol:
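mec2-1 yeast strain, carrying an alteration in DNA damage repair or cell cycle control, was exposed to compounds; growth inhibition was measured relative to vehicle-treated controls.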
Turning to `CCN(CC)CCCOC(c1ccccc1)c1ccc(Cl)cc1` (configuration not stated), the growth inhibition was 16.9% (inactive).
In the case of `O=C(/C(=C\C(=O)c1cccs1)c1ccsc1)c1ccc(Br)cc1`, the growth inhibition is -32% (inactive).
Turning to `CCCCCCOCC(=O)OC`, the growth inhibition is -9.6% (inactive).
Regarding `CC(=O)NC1=C(Sc2ccc(Cl)cc2)C(=O)c2ccccc2C1=O`, the growth inhibition was 15.8% (inactive).
With `CC(=O)OCC1OC(Sc2ccc([N+](=O)[O-])cc2)C(OC(C)=O)C(OC(C)=O)C1OC(C)=O` (configuration not stated), the growth inhibition was -11.8% (inactive).
On to `c1ccc(C23CCCCC2O3)cc1` (configuration not stated), for which the growth inhibition was 2.95% (inactive).
`CCN(CC)C(=S)Nc1ccc(-c2cc3ccc(O)cc3oc2=O)cc1`: the growth inhibition was 11.6% (inactive).
Next, `Nc1cccc(C(=O)Nc2ccc3c(O)cc(S(=O)(=O)O)cc3c2)c1`: -3.1% (inactive).
With `O=C(CCCC(=O)Nc1cccc([N+](=O)[O-])c1)CC(=O)c1ccc([N+](=O)[O-])cc1` the figure was -1.25% (inactive); with `CSc1cc(Cl)c(C)cc1S(=O)(=O)n1cc[nH]c1=O`, 1.4% (inactive).
`O=C1CN(CCN2CCCCC2)CC(=O)N2Cc3ccccc3CN12`: the growth inhibition was 2.85% (inactive).
For the compound `COC(=O)NC1(NC(=O)OC)NC(=O)c2cc(OC)c(OC)c(OC)c2N1`, the growth inhibition was 8.45% (inactive).
Next, `Cc1cccc(C(=O)NC(C)C)c1`: -40% (inactive); `Cc1ccc(S(=O)(=O)OC2CCCCCC2c2ccccc2)cc1` (configuration not stated): -5.1% (inactive).
`c1ccc2c(c1)CCCC(N1CCOCC1)C2` (configuration not stated): the growth inhibition is 2.7% (inactive).
Take `CCOC(=O)CSC(=O)NCCCl`: the growth inhibition is -0.5% (inactive).
As for `COc1ccc(C(=O)/C(Br)=C\C(=O)O)cc1`, the growth inhibition is 24.4% (inactive).
